Key:
Test in all cases: PBM binding z-score (relative to random genomic background probes); higher = stronger binding; sequences stand for … in GC…GCGATTGACAGCGTAGAATGAAGG
[1] = test system: FXR:RXRa (NR concentration 270 nM, RXRa partner concentration 90 nM)
How it was run: (§1)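 Binding z-scores were set against random background probes. The data came from custom Agilent 4×180K protein-binding microarrays carrying double-stranded probes with 34-nt variable regions, incubated 1 h with ligand-free nuclear receptor dimers. Partner-specific antibodies detected binding, and scanned fluorescence was regression-normalized.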

[2] = test system: LXRa:RXRa (NR concentration 270 nM, RXRa partner concentration 90 nM)
How it was run: as §1

[3] = test system: LXRa homodimer (NR concentration 270 nM)
How it was run: as §1

[4] = test system: LXRb:RXRa (NR concentration 270 nM, RXRa partner concentration 90 nM)
How it was run: as §1

[5] = test system: LXRb homodimer (NR concentration 270 nM)
How it was run: as §1

[6] = test system: PPARa:RXRa (NR concentration 270 nM, RXRa partner concentration 90 nM)
How it was run: as §1

[7] = test system: PPARg:RXRa (NR concentration 180 nM, RXRa partner concentration 90 nM)
How it was run: as §1

[8] = test system: PPARg:RXRa 270nM:90nM, anti-RXR (NR concentration 270 nM, RXRa partner concentration 90 nM)
How it was run: as §1

[9] = test system: PPARg:RXRa 30nM:10nM, anti-RXR (NR concentration 30 nM, RXRa partner concentration 10 nM)
How it was run: as §1

[10] = test system: PPARg:RXRa 90nM:30nM, anti-RXR (NR concentration 90 nM, RXRa partner concentration 30 nM)
How it was run: as §1

[11] = test system: PPARg:RXRa DBDmut IVT, anti-RXR (DBD mutation: RXRa K156A/R161A, NR concentration 270 nM, RXRa partner concentration 90 nM)
How it was run: as §1

[12] = test system: PPARg:RXRa IVT, anti-PPARg (NR concentration 270 nM, RXRa partner concentration 90 nM)
How it was run: as §1

[13] = test system: PPARg DBDmut:RXRa IVT, anti-PPARg (DBD mutation: PPARg1 K132A/R137A, NR concentration 270 nM, RXRa partner concentration 90 nM)
How it was run: as §1

[14] = test system: PPARg DBDmut IVT, anti-PPARg (DBD mutation: PPARg1 K132A/R137A, NR concentration 270 nM)
How it was run: as §1

[15] = test system: PPARg homodimer (NR concentration 180 nM)
How it was run: as §1

[16] = test system: PXR:RXRa (NR concentration 270 nM, RXRa partner concentration 90 nM)
How it was run: as §1

[17] = test system: PXR homodimer (NR concentration 270 nM)
How it was run: as §1

[18] = test system: RARa:RXR (NR concentration 270 nM, RXRa partner concentration 90 nM)
How it was run: as §1

[19] = test system: RARa homodimer (NR concentration 270 nM)
How it was run: as §1

[20] = test system: RARb:RXRa (NR concentration 270 nM, RXRa partner concentration 90 nM)
How it was run: as §1

Sequence	PBM binding z-score [1]	PBM binding z-score [2]	PBM binding z-score [3]	PBM binding z-score [4]	PBM binding z-score [5]	PBM binding z-score [6]	PBM binding z-score [7]	PBM binding z-score [8]	PBM binding z-score [9]	PBM binding z-score [10]	PBM binding z-score [11]	PBM binding z-score [12]	PBM binding z-score [13]	PBM binding z-score [14]	PBM binding z-score [15]	PBM binding z-score [16]	PBM binding z-score [17]	PBM binding z-score [18]	PBM binding z-score [19]	PBM binding z-score [20]
GGAACGAGGGCAAAGTTGATAGCTTCTGTCGACG	1.24	0.709	-0.752	0.608	-0.484	3.85	6.78	6.83	5.74	7.17	4.1	4.11	0.574	0.0846	0.712	0.96	0.104	1.34	-0.449	2.14
TCTTGTAGATCAGCAGGTTAGGAAAGCTGGCCAA	-0.1	0.244	-0.295	-0.112	-0.394	0.532	-0.423	1.47	2.53	2.15	1.65	0.124	-0.587	-0.926	0.0866	-0.035	-0.454	0.152	0.51	0.179
CCGACTGGGGCAAGGTGACCATAACGCACAGCCA	-0.279	-0.424	-0.369	-0.293	-1.35	0.808	1.99	1.81	-0.0516	0.949	2.69	3.79	-0.323	-0.812	0.0642	-0.346	-0.578	-0.0197	-0.0269	1.14
CAAACTAGGTCAAGGTCAAAGTCGGTTTGTGCCA	6.65	5.95	4.23	4.67	1.63	6.12	9.81	8.12	7.05	8.27	8.86	8.63	3.11	0.796	3.64	5.25	2.25	5.33	2.13	5.19
AGATCGAGGGCAATGAGTTGATAGCACGGGTGGC	0.45	0.121	-0.246	-0.143	-0.369	1.14	1.16	0.568	0.0147	0.283	2.97	2.42	0.184	-0.0429	0.453	1.53	3.29	0.437	0.369	2.12
ATATGTAGGTTACATCCGGGTCAGTCAGGCTATG	1.08	2.95	0.519	1.74	0.572	3.66	5.53	4.69	2.14	3.86	7.52	7.34	2.22	1.82	1.39	2.01	0.364	2.42	0.784	1.96
ACTTCCGGGTCAACGAGGTTATAGCACGCGTATA	6.37	4.46	0.851	4.24	1.38	5.23	6.06	5.53	2.51	4.51	4.21	5.27	1.78	0.785	3.05	4.91	6.49	4.87	0.82	3.97
CCTAGCAGGCCGGGGTCACTCAAGCATTTCGCTT	4.66	3.63	-0.0184	3.88	-0.234	4.93	2.5	3.86	0.906	2.54	0.19	1.7	-1.3	-0.709	1.87	5.35	0.474	5.98	0.348	3.53
GCTAGTTGGTCAGTAAAACGTCACACACCGGTCG	-0.277	-0.464	-0.383	-0.473	-0.195	-0.343	0.524	-0.186	-0.445	-0.286	0.256	0.168	0.0879	-0.472	-0.368	-0.432	-0.66	-0.372	-0.12	0.305
CATTCAGGGTCAGCTAGGCCAGAGTAGGGACGGC	5.24	4.08	0.181	2.92	1.42	4.82	3.87	3.94	1.29	2.81	1.6	3.11	2.17	0.968	1.47	2.74	0.0308	3.58	0.262	4.42
GATACAGGTTCAAGGCCAGAGTACGCGTATTGAT	1.85	1.7	0.305	1.41	-0.271	2.72	1.43	1.64	0.208	1.19	-0.252	0.582	-0.175	-0.432	1.38	1.9	0.971	1.61	0.647	1.79
GATACAGGGTCAGCTAGAGGCCAGGGTATGGAAA	4.42	2.81	-0.258	2.46	-0.476	4.43	3.61	3.44	0.426	2.14	0.631	2.38	0.352	-0.589	2.74	2.94	0.0758	4.28	0.0773	4.06
CGAACTAGGTCAAGGACAGTGGATCTCCGCACGC	3.06	1.85	-0.0741	1.23	-0.565	4.31	6.9	6.1	3.35	5.72	8.19	7.79	1.43	0.272	0.876	0.906	-0.161	1.62	0.0729	3.84
ATCTCTAGGTAACCGAGTTCAGTGAATGCCGAAC	0.422	0.883	1.08	0.706	0.377	1.44	0.672	1.1	-0.103	0.724	3.51	2.9	0.719	0.977	0.0322	2.93	2.94	1.04	0.216	0.826
